Test results published in PubChem BioAssay.
Calls of active or inactive are those of the source.

Tests used:
[1] = system: Plasmodium falciparum Sir2 (PF13_0152, Sir2A); assay: pfSir2 binders on small-molecule microarrays, primary screen, biochemical, small-molecule microarray, 635 nm fluorescence (AID 1098); conditions: small-molecule microarray binding, fluorescence 635 nm; higher = more signal;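 note: score merges spot fluorescence intensity with its signal-to-noise ratio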
[2] = small-molecule microarray binders of probe aDKK1, primary screen, biochemical, biotinylated probe, 635/667 nm fluorescence (AID 1099); conditions: higher = more signal;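 note: score merges 667nm spot fluorescence with signal to noise across triplicate slides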
[3] = small-molecule microarray binders of probe aCHRDL2, primary screen, biochemical, biotinylated probe, 635/667 nm fluorescence (AID 1100); conditions: higher = more signal
[4] = splicing luciferase reporter signal modulators, primary screen, spliceosome inhibition project, cell-based, HEK293, splice +/- reporter (AID 1101); conditions: luminescence, 24 h, higher = more signal, called active from +8 up or from −8 down;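 note: HEK293 cells carrying a splicing-competent luciferase reporter gene; test concentration not given here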
[5] = molecular target: Fibroblast growth factor 10 (Homo sapiens) (UniProt O15520); assay: FGF10 binders on small-molecule microarrays, primary screen, biochemical, small-molecule microarray, 635 nm fluorescence (AID 1102); conditions: FGF10 binding, fluorescence 635 nm, higher = more signal
Fibroblast growth factor 10 (Homo sapiens), sequence (O15520 whole entry, looked up): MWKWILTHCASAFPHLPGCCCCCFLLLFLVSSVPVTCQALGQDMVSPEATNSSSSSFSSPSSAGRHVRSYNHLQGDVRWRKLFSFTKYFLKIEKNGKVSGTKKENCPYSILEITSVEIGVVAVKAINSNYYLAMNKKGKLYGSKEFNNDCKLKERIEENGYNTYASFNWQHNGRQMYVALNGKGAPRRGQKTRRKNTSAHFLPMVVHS

[6] = system: glycogen synthase kinase-3 (GSK3A per assay name; protocol says GSK3B); assay: GSK3 binders on small-molecule microarrays, primary screen, biochemical, small-molecule microarray, 635 nm fluorescence, GSK3A (AID 1103); conditions: small-molecule microarray binding, fluorescence 635 nm; higher = more signal; note: the record names both GSK3A and GSK3B
[7] = molecular target: Epidermal growth factor receptor (Homo sapiens) (UniProt P00533); assay: EGFR binders on small-molecule microarrays, primary screen, biochemical, small-molecule microarray, 635 nm fluorescence (AID 1104); conditions: EGFR binding, higher = more signal;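 note: score merges 667 nm emission intensity with spot signal to noise over triplicate slides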
Epidermal growth factor receptor (Homo sapiens), sequence (P00533 whole entry, looked up): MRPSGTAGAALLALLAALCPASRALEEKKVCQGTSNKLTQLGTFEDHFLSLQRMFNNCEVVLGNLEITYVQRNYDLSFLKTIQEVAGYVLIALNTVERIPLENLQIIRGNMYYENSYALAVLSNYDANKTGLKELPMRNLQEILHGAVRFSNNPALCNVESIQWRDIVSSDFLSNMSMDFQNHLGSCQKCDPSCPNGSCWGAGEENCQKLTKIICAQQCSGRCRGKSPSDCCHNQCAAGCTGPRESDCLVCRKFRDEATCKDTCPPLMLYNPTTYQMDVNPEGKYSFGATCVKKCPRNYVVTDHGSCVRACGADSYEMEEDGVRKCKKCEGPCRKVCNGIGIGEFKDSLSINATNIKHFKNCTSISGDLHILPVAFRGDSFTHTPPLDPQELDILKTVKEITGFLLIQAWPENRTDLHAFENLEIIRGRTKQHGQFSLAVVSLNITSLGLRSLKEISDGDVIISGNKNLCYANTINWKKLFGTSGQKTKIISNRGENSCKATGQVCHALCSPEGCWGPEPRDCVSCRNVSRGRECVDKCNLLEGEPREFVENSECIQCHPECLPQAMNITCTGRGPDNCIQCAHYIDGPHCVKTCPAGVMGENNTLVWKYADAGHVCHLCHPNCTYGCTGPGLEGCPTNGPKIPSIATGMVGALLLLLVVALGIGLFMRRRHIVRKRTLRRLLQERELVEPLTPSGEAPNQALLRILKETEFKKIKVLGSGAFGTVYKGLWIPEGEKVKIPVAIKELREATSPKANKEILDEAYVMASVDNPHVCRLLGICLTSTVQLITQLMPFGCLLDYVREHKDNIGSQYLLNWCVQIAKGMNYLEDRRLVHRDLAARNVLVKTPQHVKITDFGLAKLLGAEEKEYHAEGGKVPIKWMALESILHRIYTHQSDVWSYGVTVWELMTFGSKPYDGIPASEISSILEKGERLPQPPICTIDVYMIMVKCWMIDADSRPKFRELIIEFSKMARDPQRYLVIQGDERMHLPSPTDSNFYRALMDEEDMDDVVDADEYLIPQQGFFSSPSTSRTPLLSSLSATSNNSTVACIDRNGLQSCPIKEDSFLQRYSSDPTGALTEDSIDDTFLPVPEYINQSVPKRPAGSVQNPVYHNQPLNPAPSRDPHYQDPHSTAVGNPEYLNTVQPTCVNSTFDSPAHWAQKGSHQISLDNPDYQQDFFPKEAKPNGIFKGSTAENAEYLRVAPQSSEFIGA

[8] = molecular target: Follistatin-related protein 3 (Homo sapiens) (UniProt O95633); assay: FSTL3 binders on small-molecule microarrays, primary screen, biochemical, small-molecule microarray, 635 nm fluorescence (AID 1105); conditions: FSTL3 binding, higher = more signal;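 note: score merges emission near 667 nm and signal to noise per printed spot across three slides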
Follistatin-related protein 3 (Homo sapiens), sequence (O95633 whole entry, looked up): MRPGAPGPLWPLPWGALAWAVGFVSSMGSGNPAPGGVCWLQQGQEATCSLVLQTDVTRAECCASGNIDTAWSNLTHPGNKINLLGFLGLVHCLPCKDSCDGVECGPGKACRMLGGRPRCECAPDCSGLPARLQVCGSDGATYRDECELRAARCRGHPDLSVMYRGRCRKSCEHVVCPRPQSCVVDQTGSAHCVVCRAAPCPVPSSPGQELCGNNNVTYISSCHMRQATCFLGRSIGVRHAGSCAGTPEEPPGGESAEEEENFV

[9] = molecular target: Dickkopf-related protein 1 (Homo sapiens) (UniProt O94907); assay: DKK1 binders on small-molecule microarrays, primary screen, biochemical, small-molecule microarray, 635 nm fluorescence scan (AID 1106); conditions: DKK1 binding, higher = more signal;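 note: score merges emission near 667 nm with signal to noise over three replicate slides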
Dickkopf-related protein 1 (Homo sapiens), sequence (O94907 whole entry, looked up): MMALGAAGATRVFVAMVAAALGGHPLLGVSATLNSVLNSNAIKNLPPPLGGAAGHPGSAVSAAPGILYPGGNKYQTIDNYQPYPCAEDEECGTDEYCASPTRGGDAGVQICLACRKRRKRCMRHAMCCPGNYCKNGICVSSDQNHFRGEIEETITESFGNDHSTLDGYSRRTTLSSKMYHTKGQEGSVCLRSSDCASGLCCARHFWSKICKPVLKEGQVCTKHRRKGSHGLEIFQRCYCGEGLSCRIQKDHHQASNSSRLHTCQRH

[10] = system: Inhibin beta A chain (activin A); assay: INHBA (activin A) binders on microarrays, primary screen, biochemical, small-molecule microarray, 635 nm fluorescence scan (AID 1107); conditions: small-molecule microarray binding, higher = more signal;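 note: mouse activin A protein probed at 4.33 µg/mL on printed slides; score merges bound-protein fluorescence near 667 nm with spot signal-to-noise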
[11] = system: Human papillomavirus type 1a protein E7 (residues 44-93); assay: HPV1a E7 fragment binders on microarrays, primary screen, biochemical, small-molecule microarray, residues 44-93, 635 nm fluorescence (AID 1108); conditions: small-molecule microarray binding, fluorescence 635 nm; higher = more signal;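 note: E7 fragment applied at 1 µg/mL in TBST for 1 h at 4 C; score combines spot fluorescence with its signal to noise ratio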
[12] = modulators of HCV replicon luciferase signal, primary screen, HCV replication inhibitor project, Huh7 cells, luciferase reporter (AID 1109); conditions: 48 h, higher = more signal;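 note: huh7 hepatoma cells harbouring a luciferase neomycin HCV replicon reporter; luciferase luminescence as measure of HCV replicon replication; test concentration not given here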
[13] = molecular target: Left-right determination factor 2 (Homo sapiens) (UniProt O00292); assay: LEFTY2 binders on small-molecule microarrays, primary screen, biochemical, small-molecule microarray, 635 nm fluorescence scan (AID 1110); conditions: LEFTY2 binding, higher = more signal
Left-right determination factor 2 (Homo sapiens), sequence (O00292 whole entry, looked up): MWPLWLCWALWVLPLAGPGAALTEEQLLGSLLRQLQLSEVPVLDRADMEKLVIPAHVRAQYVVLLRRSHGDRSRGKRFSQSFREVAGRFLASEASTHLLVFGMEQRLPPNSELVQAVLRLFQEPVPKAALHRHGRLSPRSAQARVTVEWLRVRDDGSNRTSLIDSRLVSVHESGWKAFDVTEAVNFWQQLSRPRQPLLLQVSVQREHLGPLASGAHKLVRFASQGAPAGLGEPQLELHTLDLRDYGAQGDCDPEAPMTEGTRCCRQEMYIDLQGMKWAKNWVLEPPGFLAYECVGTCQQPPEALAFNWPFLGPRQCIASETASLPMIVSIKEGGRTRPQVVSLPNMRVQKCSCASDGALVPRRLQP

[14] = molecular target: Calmodulin-1 (Homo sapiens) (UniProt P0DP23); assay: CALM1 binders on microarrays, EGTA buffer, profiling panel, biochemical, small-molecule microarray, Cy5-labelled CALM1 (AID 1111); conditions: Cy5-CALM1 binding fluorescence, higher = more signal;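 note: labelled calmodulin applied in Tris saline Tween buffer holding calcium plus EGTA and DTT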
[15] = molecular target: Calmodulin-1 (Homo sapiens) (UniProt P0DP23); assay: calcium-bound CALM1 binders on microarrays, profiling panel, artefact control for SMM control-protein annotation, biochemical, small-molecule microarray, Cy5-labelled CALM1, plus calcium (AID 1112); conditions: Cy5-CALM1 binding fluorescence, higher = more signal;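 note: score merges spot fluorescence with signal to noise from triplicate slides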
[16] = small-molecule microarray binders of probe aWnt5a, primary screen, biochemical, biotinylated probe, 635/667 nm fluorescence (AID 1113); conditions: higher = more signal;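 note: score merges 667 nm fluorescence intensity with signal-to-noise per printed feature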
[17] = small-molecule microarray binders of probe aShh, primary screen, biochemical, biotinylated probe, 635/667 nm fluorescence (AID 1114); conditions: higher = more signal;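 note: probe is biotin-labelled aShh protein from a stem cell growth factor screen; measures binding of labelled protein to compounds printed on the slide; score merges feature fluorescence at 667 nm with signal-to-noise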
[18] = small-molecule microarray binders of probe aNog, primary screen, biochemical, biotinylated probe, 635/667 nm fluorescence (AID 1115); conditions: higher = more signal;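 note: probe is biotinylated aNog protein used at 0.15 µg/mL for 1 h at 4 C; z-score combines 667 nm fluorescence of each spot with its signal to noise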
[19] = molecular target: Torsin-1A-interacting protein 1 (Homo sapiens) (UniProt Q5JTV8); assay: LAP1 binders from COS7 cell lysate, primary screen, small-molecule microarray, 635/667 nm fluorescence (AID 1116); conditions: COS7-hLAP1 lysate binding, 635 nm fluorescence, higher = more signal
Torsin-1A-interacting protein 1 (Homo sapiens), sequence (Q5JTV8 whole entry, looked up): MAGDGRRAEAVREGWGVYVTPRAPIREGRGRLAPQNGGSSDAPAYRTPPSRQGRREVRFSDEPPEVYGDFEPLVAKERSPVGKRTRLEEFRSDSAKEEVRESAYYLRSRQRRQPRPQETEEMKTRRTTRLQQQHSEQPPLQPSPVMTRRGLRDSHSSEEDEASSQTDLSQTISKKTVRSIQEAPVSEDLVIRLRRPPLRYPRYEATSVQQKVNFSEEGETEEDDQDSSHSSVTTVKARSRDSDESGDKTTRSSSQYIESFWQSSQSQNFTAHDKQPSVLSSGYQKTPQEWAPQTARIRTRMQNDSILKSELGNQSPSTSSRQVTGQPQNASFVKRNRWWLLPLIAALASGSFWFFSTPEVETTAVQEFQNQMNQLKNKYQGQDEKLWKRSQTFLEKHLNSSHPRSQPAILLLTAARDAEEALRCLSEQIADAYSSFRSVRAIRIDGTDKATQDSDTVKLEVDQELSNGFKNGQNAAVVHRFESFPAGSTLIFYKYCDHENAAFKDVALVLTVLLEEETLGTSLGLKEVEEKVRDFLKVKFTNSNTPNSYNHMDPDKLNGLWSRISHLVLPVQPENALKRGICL

[20] = molecular target: Alpha-bungarotoxin (Bungarus multicinctus) (UniProt P60615); assay: alpha-bungarotoxin binders on microarray, profiling panel, artefact control for SMM control protein annotation, biochemical, small-molecule microarray, Alexa647 label, 635/667 nm fluorescence (AID 1117); conditions: alpha-BTX-A647 binding fluorescence, higher = more signal
Alpha-bungarotoxin (Bungarus multicinctus), sequence (P60615 whole entry, looked up): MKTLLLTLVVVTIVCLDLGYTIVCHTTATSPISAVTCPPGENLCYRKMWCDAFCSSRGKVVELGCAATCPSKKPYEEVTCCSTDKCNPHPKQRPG

Structure (SMILES) | composite z-score [1] | composite z-score [2] | composite z-score [3] | z-score [4] | composite z-score [5] | composite z-score [6] | composite z-score [7] | composite z-score [8] | composite z-score [9] | composite z-score [10] | composite z-score [11] | z-score [12] | composite z-score [13] | composite z-score [14] | composite z-score [15] | composite z-score [16] | composite z-score [17] | composite z-score [18] | composite z-score [19] | composite z-score [20]
C=CCC(OC(C)=O)[C@@H]1[C@@H](N(Cc2cc3ccccc3o2)C(=O)Cc2ccc(OC)cc2)c2cc(OCCCO)ccc2N1C(=O)c1ccc(-c2ccccc2)cc1 (stereo not given in full) | -0.297 | 0.068 | 0.63 | -0.354 (inactive) | -0.185 | -0.158 | -0.426 | -0.272 | -0.45 | 1.34 | 0.0962 | -0.71 | -0.214 | -0.365 | 0.468 | -0.0767 | -0.147 | -0.23 | -0.113 | 0.0856
COCCCNC(=O)[C@@H]1c2ccccc2C(=O)N(c2ccc(C)cn2)[C@H]1c1ccc(CO)cc1 | 1.21 | -0.281 | 1.01 | -0.517 (inactive) | -1.87 | -1.19 | -2.24 | -1.84 | -1.42 | -1.84 | -0.745 | 0.176 | -1.83 | -0.878 | -0.827 | -0.363 | -0.19 | -0.244 | -2.83 | -0.958
O=c1c2ccc(Br)cc2nc(-c2ccccc2)n1Cc1cccc(O)c1 | 0.524 | 0.864 | 0.715 | -0.376 (inactive) | 0.528 | 0.476 | 0.145 | 0.547 | 0.0301 | 0.41 | -0.128 | -0.153 | 0.194 | 2.32 | 0.756 | 0.0438 | -0.305 | -0.218 | 2.51 | 1.8
